Measurements: PubChem BioAssay (NCATS)
Results filed as inconclusive are left out. Unmarked numbers belong to inactive results. Calls of active or inactive are those of the source. The call rests on the fitted dose curve; in most records, active means well fitted cell-killing curve with a large enough effect; inconclusive means small, poorly fitted or top-dose-only effect; inactive means no such curve, though single readings can be large or run the other way.

Assay: qHTS of pediatric cancer cell lines to identify multiple opportunities for drug repurposing: Primary screen for OHS-50 cells (AID 1347103); further: nearly all actives have a fitted effect of over 40% in size
Settings: OHS-50 osteosarcoma viability, CellTiter-Glo luminescence, 48 h; series mostly up to 57.3 µM; activity change, negative = cytotoxic: at the top concentration
Text: Drug repurposing or repositioning has been offered as a strategy for drug development in oncology programs. This approach has special potential for childhood cancers and other rare or orphan diseases, where the expected return on new drug development has been a disincentive to pharmaceuticals.
In this project we exploit the poly-pharmacology of drugs to discover new indications via phenotypic screening of a panel of 19 well-characterized cell lines derived from solid tumors seen in children and adolescents. The goal is to identify approved drugs with previously unrecognized anticancer properties that has the potential to reveal new mechanisms and biological processes involved in carcinogenesis or drug resistance. We employed a titration-based paradigm (quantitative high-throughput screening or qHTS), where all compounds were tested at multiple concentrations for their effect on cell viability. Concentration-response curves (CRCs) were derived directly from the primary screen, and both potency and efficacy values were used to identify compounds with robust bioactivity profiles. We screened the NIH Chemical Genomics Center (NCGC) Pharmaceutical Collection (NPC) and Mechanism Interrogation Plate (MIPE) small molecule collections of approved and investigational compounds against these cell lines; and measured metabolically active cells after 48 hours of compound treatment as a proxy for cell viability.
Assay Submitter: Nathalia J. Martinez, National Center for Advancing Translational Sciences, National Institutes of Health, Rockville, MD, USA; email: natalia.martinez@nih.gov
[1] Shen, M et al. Quantitative high-throughput phenotypic screening of pediatric cancer cell lines identifies multiple opportunities for drug repurposing. Oncotarget 2017 Dec 19;9(4):4758-4772. PMID 29435139.
The cells were obtained from University of North Carolina (UNC), Pediatric Preclinical Testing Program (PPT), and Coriell Institute (CI).
qHTS cell viability assay:
Cells were assayed in growth media at a density of 500-1,000 cells/well. Five microliters of cells were dispensed into 1,536-well, white, solid-bottom, TC-treated plates (Greiner Bio One) using a multidrop dispenser and incubated at 37 degrees C, 5% CO2, under a humidified atmosphere for 5 hours. Twenty-three nanoliters of compounds and controls (neutral control DMSO or positive control bortezomib at final concentration of 2.3 µM) were subsequently transferred by Kalypsys pintool. For primary screens, the MIPE collection was tested at 11-point dilutions (final concentrations range from 0.78 nM to 46 µM) and the NPC collection at 8-point dilutions (final concentrations range from 0.59 nM to 46 µM). Compounds tested in follow-up screens were assayed at 11-point dilutions. Cells were incubated for 48 hours, followed by addition of 3 µL of CellTiter-Glo (Promega). After a 15 min incubation at room temperature, samples were analyzed for luminescence intensity using a ViewLux High-throughput CCD imager equipped with clear filters.
Potency means the concentration at half of the fitted maximal effect.

SMILES	activity change, negative = cytotoxic	Potency
CC(C)(CO)[C@@H](O)C(=O)NCCCO	-3.61%	
CC(=O)OCC(=O)[C@@]1(O)[C@H](C)C[C@H]2[C@@H]3CCC4=CC(=O)C=C[C@]4(C)[C@@]3(F)[C@@H](O)C[C@@]21C	-3.94%	
CCOc1ccc(Cc2nccc3cc(OCC)c(OCC)cc23)cc1OCC		7.77 µM (active)
N[C@H](Cc1c[nH]c2ccccc12)C(=O)O	7.97%	
CCOC(=O)/C=C(C)/C=C/C=C(C)/C=C/c1c(C)cc(OC)c(C)c1C		24.6 µM (active)
Cc1nc2n(c(=O)c1CCN1CCC(c3noc4cc(F)ccc34)CC1)CCC[C@H]2O	-7.7% [at 19.7 µM]	
COc1cc(C(=S)N2CCOCC2)cc(OC)c1OC	-4.81%	
Cc1ccccc1C(=O)Nc1ccc(C(=O)N2CCCC(N(C)C)c3ccccc32)cc1 (stereo not given)		21.9 µM (active)
CC1(C)O[C@@H]2C[C@H]3[C@@H]4C[C@H](F)C5=CC(=O)CC[C@]5(C)[C@H]4[C@@H](O)C[C@]3(C)[C@]2(C(=O)CO)O1	0.757%	
COCc1c(C(C)C)nc(C(C)C)c(/C=C/[C@@H](O)C[C@@H](O)CC(=O)O)c1-c1ccc(F)cc1		0.309 µM (active)
O=C(OCCOCCO)c1ccccc1Nc1cccc(C(F)(F)F)c1		24.6 µM (active)
NCCCC[C@H](N[C@@H](CCc1ccccc1)C(=O)O)C(=O)N1CCC[C@H]1C(=O)O	10.2%	
c1ccc(CNCCNCc2ccccc2)cc1	-5.66%	
CCCOC(C(=O)OC1CCN(C)CC1)(c1ccccc1)c1ccccc1		27.6 µM (active)
COc1ccc(CCN2CCC(Nc3nc4ccccc4n3Cc3ccc(F)cc3)CC2)cc1		30.9 µM (active)
NC(CS)C(=O)O (stereo not given)	12.6%	
NCCC(O)(P(=O)(O)O)P(=O)(O)O	2.77%	
CCN1CCCC1=O	2.09%	
O=C1OC2(c3ccc(O)cc3Oc3cc(O)ccc32)c2ccccc21	12.1%	
OC[C@H]1O[C@H](O[C@]2(CCl)O[C@H](CCl)[C@@H](O)[C@@H]2O)[C@H](O)[C@@H](O)[C@H]1Cl	1.72%	

SMILES	activity change, negative = cytotoxic	Potency
C#C[C@]1(OC(C)=O)CC[C@H]2[C@@H]3CCC4=C[C@@H](OC(C)=O)CC[C@@H]4[C@H]3CC[C@@]21C		15.5 µM (active)
CC(C)(C(=O)c1cccnc1)c1cccnc1	-1.34%	
O=c1[nH]c(=O)n([C@H]2CCCO2)cc1F	-4.95%	
O=C(O)CNC(=O)c1ccccc1	11.2%	
CCCCOc1cc(C(=O)NCCN(CC)CC)c2ccccc2n1	-29.2%	
CCCCS(=O)(=O)N[C@@H](Cc1ccc(OCCCCC2CCNCC2)cc1)C(=O)O	16%	
Cc1c(F)c(N2CCNC(C)C2)cc2c1c(=O)c(C(=O)O)cn2C1CC1 (stereo not given)	131%	
CNC(=O)CN(CCN(CCN(CC(=O)[O-])CC(=O)NC)CC(=O)[O-])CC(=O)[O-].O.[Gd+3]	8.8%	
CCCC(=O)Nc1ccc(OCC(O)CNC(C)C)c(C(C)=O)c1 (stereo not given)	-2.22%	
CCCCCCCCCCCCCCCC[N+](C)(C)CC		0.692 µM (active)
NC(CO)(CO)CO	7.47%	
Clc1ccc2c(c1)CCc1cccnc1C2=C1CCNCC1		15.5 µM (active)
Nc1ccn([C@@H]2O[C@H](CO)[C@@H](O)C2(F)F)c(=O)n1		11 µM (active)
OCc1ccccc1O	6.06%	
CCOC(=O)n1ccn(C)c1=S	-11%	
O=C(N/N=C/c1ccccc1O)c1ccncc1		5.5 µM (active)
C[C@]12C=CC(=O)C=C1CC[C@@H]1[C@@H]2[C@@H](O)C[C@@]2(C)[C@H]1CC[C@]2(O)C(=O)CO	-19.4%	
C[C@@H]1C[C@H]2[C@@H]3C[C@H](F)C4=CC(=O)C(Cl)=C[C@]4(C)[C@@]3(F)[C@@H](O)C[C@]2(C)[C@@]1(O)C(=O)CO	1.55%	
CCN(CC)C(=O)N1CCN(C)CC1	4.79%	
CC1=C(C(=O)O)N2C(=O)[C@@H](NC(=O)[C@H](N)c3ccc(O)cc3)[C@H]2SC1	26.2%	
